BAZ2B block: BAZ2B (human) inhibition | AlphaScreen BAZ2B-H3K14Ac peptide displacement | Q9UIF8 | Potency, µM (titrated, usually from 114 µM), for the others: at the top dose activity change, negative = inhibition, actives largely listed as inhibitors | AID 504333 | 360,000 tested, 4.4% active; further: on the % scale 0 is the no-effect control and ±100 the full control effect; nearly all actives have a fitted effect of over 60% in size
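Compounds, titrated to a top concentration of 110 uM, were incubated 30 min at room temperature with preformed BAZ2B/acetyl-K14 H3 peptide complex (50 nM each). Proximity signal was measured by AlphaScreen after 20 min with beads.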
JMJD2A Tudor: inhibitors of human JMJD2A Tudor domain | O75164 | AlphaScreen JMJD2A-Tudor / H3K4me3 peptide binding | Potency, µM (top dose mostly 114 µM), for the others: top-dose activity change, negative = inhibition, usual class: inhibitors | 390,000 tested, 4.4% active; further: on the % scale 0 is the no-effect control and ±100 the full control effect; nearly all actives have a fitted effect of over 50% in size
HP1b chromo inh: HP1-beta chromodomain-methylated histone interaction inhibition; P83916; AlphaScreen HP1-beta / biotin-H3K9me3 peptide binding; Potency, µM (doses to about 114 µM), without a hit: at the highest dose activity change, negative = inhibition, actives largely listed as inhibitors; 390,000 tested, 0.56% active; further: nearly all actives have a fitted effect of over 70% in size
Target sequence (P83916 whole entry, looked up): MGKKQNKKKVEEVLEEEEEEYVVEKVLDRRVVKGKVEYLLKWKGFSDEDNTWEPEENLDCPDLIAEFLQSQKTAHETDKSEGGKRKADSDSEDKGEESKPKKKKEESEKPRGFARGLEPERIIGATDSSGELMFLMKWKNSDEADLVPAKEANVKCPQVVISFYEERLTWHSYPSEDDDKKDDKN
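AlphaScreen: HP1-beta (50 nM) preformed 30 min with biotin-H3(1-18)K9me3 peptide (50 nM) in PBS pH 7.4, 0.01% Tween-20. Compound added for 30 min at RT, then streptavidin donor/nickel chelate acceptor beads (10 ug/mL) for 30 min.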
G9a inh: blocks human histone lysine methyltransferase G9a; Q96KQ7; G9a H3K9 monomethylation, AlphaScreen, 2 h; Potency, µM (series often up to 102 µM), without a hit: at the top dose activity, negative = inhibition, most hits filed as inhibitors; 350,000 tested, 8.8% active; AID 504332; further: on the % scale 0 is the no-effect control and ±100 the full control effect; nearly all actives have a fitted effect of over 75% in size
Target sequence (Q96KQ7 913-1193 limits assumed): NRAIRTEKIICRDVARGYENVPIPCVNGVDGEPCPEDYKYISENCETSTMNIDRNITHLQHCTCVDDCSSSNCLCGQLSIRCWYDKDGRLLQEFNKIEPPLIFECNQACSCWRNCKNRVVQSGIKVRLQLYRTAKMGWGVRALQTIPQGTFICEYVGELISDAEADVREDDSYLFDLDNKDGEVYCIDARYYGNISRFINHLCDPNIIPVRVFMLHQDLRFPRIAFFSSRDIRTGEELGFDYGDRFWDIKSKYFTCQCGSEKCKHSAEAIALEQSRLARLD
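AlphaScreen read-out: biotin-H3K9 peptide (500 nM) methylation by 20 nM enzyme with 20 uM SAM, 2 h at room temperature after 15 min compound preincubation; anti-monomethyl H3K9 antibody plus donor/acceptor beads, 10 min dark.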
GLS inh: glutaminase GLS (human) inhibition; O94925; GLS enzymatic activity, qHTS titration; Potency, µM (doses to about 45.5 µM), without a hit: at the top dose activity change, negative = inhibition, usual class: inhibitors; 410,000 tested, 0.21% active; further: on the % scale 0 is the no-effect control and ±100 the full control effect
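Enzyme dispensed in phosphate buffer (45 mM, pH 8.2, 0.02% Tween-20), compounds pinned in, then 1 mM L-glutamine solution and the glutamate oxidase–HRP–Amplex Red mix added; fluorescence read immediately and again after 30 min at room temperature.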
* = called active by the depositor; ? = inconclusive; / = no result given; [ ] = remark or other dose. The list is not random: actives were taken first. Their share in the collection is about 10%. The call rests on the fitted dose curve; in most records, active means well fitted curve in the direction sought with a large enough effect; inconclusive means small, poorly fitted or top-dose-only effect, or another doubt; inactive means no such curve, though single readings can be large; an effect the other way counts as inactive or inconclusive. Potency means the concentration at half of the fitted maximal effect.

SMILES | BAZ2B block | JMJD2A Tudor | HP1b chromo inh | G9a inh | GLS inh
COc1ccc(OCC(=O)N(C)Cc2ccccc2)cc1 | 3.3% | -17.2% | 39.9% | 21.1% | 2.4%
CC(=O)Nc1ccc(CN2CCCN(C)CC2)cc1 | ? | 22.4µM* | ? | 20µM* | 6.0%
CCOc1ccccc1C(=O)NCc1ccc2c(c1)OCO2 | -4.3% | 12.9% | 40.0% | 8.6%[12.7 µM] | -6.0%
COc1cc(/C=C/C(=O)Nc2nnc(CC(C)C)s2)cc(OC)c1OC | 22.4% | -1.4% | 6.9% | -5.9%[59 µM] | -9.2%
CC(C)N1CCC(N2CCN(CCCn3cccn3)CC2CCO)CC1 (stereo not given) | -0.5% | -9.0% | 58.7% | 3.7% | 2.8%
CCc1ccc(C(=O)/C=C2\Sc3ccccc3NC2=O)cc1 | -33.1% | -31.0% | 39.0% | -8.5%[59 µM] | 34.6%
O=S(=O)(c1ccc(Br)cc1)c1nc(-c2ccco2)oc1NCC1CCCO1 (stereo not given) | ? | -8.3% | 34.6% | 35.5µM* | -6.2%
O=C(Nc1ccc(Cl)cn1)c1cccc(S(=O)(=O)N2CCCCC2)c1 | -31.0% | -2.1% | ? | -21.3% | -9.4%
O=C(O)c1ccccc1OC1=NS(=O)(=O)c2ccccc21 | / | 79.4µM* | / | / | /
O=C(OC(c1ccccc1)c1nccc2ccccc12)c1ccccc1 (stereo not given) | / | 6.2% | 43.6% | / | -2.9%
Nc1nn2c(-c3ccccc3)cc(=O)[nH]c2c1N=Nc1ccc(Br)cc1 | -37.2% | 28.2µM* | ? | 17.8%[59 µM] | 5.6%
CCOc1ccc(NC(=O)COC(=O)c2cc(C)oc2C)cc1 | / | 1.5% | 23.7% | / | 4.9%
CCOC(=O)c1sc(NCCNc2nc(C)c(C(=O)OCC)s2)nc1C | -12.3% | 50.1µM* | 7.7% | 50.1µM* | 3.6%
COc1ccc(N2CCN(C(CNC(=O)c3ccco3)c3ccco3)CC2)cc1 (stereo not given) | -7.6% | -18.9% | -15.3% | 28.2µM* | 33.8%
Cc1cc(CN(C)Cc2ccc(OCC(O)CN(C)Cc3ccccc3)cc2)on1 (stereo not given) | -15.2% | -25.9% | 12.1% | -25.2% | 6.1%
CCOc1ccccc1C(=O)Nc1ccc(-n2nncc2-c2ccccc2)cc1 | -5.7% | -7.6% | 23.2% | -2.3%[59 µM] | -13.2%
O=C(N/N=C\c1ccc(-c2ccc([N+](=O)[O-])cc2)o1)c1ccc2c(c1)OCO2 | 11.4% | -8.1% | 26.6% | -46.2% | -0.6%
COc1ccc(Cn2nnnc2C(c2cc3ccc(OC)cc3[nH]c2=O)N2CCCCCC2)cc1 (stereo not given) | 8.5% | -27.6% | 28.6% | 8.91µM* | -25.9%
O=S(=O)(O)c1nc2ccccc2n1CCOc1ccccc1 | -33.5% | -26.3% | 21.0% | 50.1µM* | 44.1%
O=c1c2[nH]c3ccccc3c2ncn1C1CCCCC1 | 0.5% | -1.5% | 61.2% | -19.7%[59 µM] | 5.7%
Cc1c(Cl)cccc1NS(=O)(=O)c1ccc(NS(=O)(=O)c2ccc3c(c2)OCCO3)cc1 | -11.0% | -10.7% | 1.7% | ? | 17.1%
Cc1nnc(Nc2ccc(O)cc2)[nH]c1=O | -25.6% | -10.6% | 3.7% | 50.1µM* | 26.2%
CCN1CCN(c2ncc3c(n2)CCN(Cc2cc(F)cc(F)c2)C3)CC1 | 50.1µM* | 79.4µM* | -4.6% | ? | 8.4%
O=C1NC2(CCCCC2)C(=O)N1/N=C/c1ccccc1Br | -16.3% | -14.8% | 35.2% | 14.2% | -1.4%
COc1ccc(/C=C2/SC(=S)N(CCCC(=O)N3CCN(C)CC3)C2=O)cc1 | 31.6µM* | ? | ? | ? | 0.4%
Cc1cc(Cl)c(S(=O)(=O)Nc2ccc3c(c2)OCO3)cc1OCC(N)=O | 10.5% | -6.9%[11.4 µM] | 53.1% | -9.9%[12.7 µM] | 4.2%
CCc1cccc2c(C(=O)COC(=O)/C=C/c3ccc(O)c(OC)c3)c[nH]c12 | -9.5% | -32.4% | 2.1% | 44.7µM* | -2.3%
CCCC(=O)NC(=S)NNC(=O)c1ccc([N+](=O)[O-])cc1 | 9.0% | 70.8µM* | -5.9% | 3.16µM* | 9.2%
CN(C)c1ccc(NC(=O)c2ccc(COc3cccc(Cl)c3)o2)cc1 | 10µM* | 12.6µM* | ? | ? | 36.0%
COc1ccc(-c2ccc(=N)n(CCCC(=O)O)n2)cc1 | / | / | / | 18.7%[59 µM] | /
